Measured values published in the OligoGym collection.

These sequences were tested against CORIN (assay: pooled miR-30 sensor sort-seq; sequence = guide strand). Conditions: shRNA.
Further: reference of the scale not given here.

Sequence | sensor-assay potency score (higher = more potent)
TTGAGTATGTAGCTACAACTGT | -0.57
TAAAATTGCAGGTAGTATCTAT | 0.492
TTAAACATGTAAATTATCTTGG | 0.389
TTTATTGCTGTCTTTTATCAGT | -0.911
TTATTCAGACTGTTGTTCGGGT | 0.501
TATTTGTAAGAATAACATCGGA | -0.524
TTGATATACATCCAGAATGGGG | -1.35
TAAATCTGTCTTTTAATCCATT | -1.02
ATGATCTTGATATACATCCAGA | -1.55

The sequences below were run against CORO2B in the same assay as above. Conditions: shRNA.

Sequence | sensor-assay potency score (higher = more potent)
TAATGCATCTAGTAGATCCTAG | 0.537
TTGTCGTGCACATTCTTGGTGA | -0.294
TTTTCTAATAAATCTATTCCGT | -0.324
TATTTCAATTCTATCCTTGGGA | 0.222
TTCTAATAAATCTATTCCGTTG | -0.9
ATCTGTCTTGTGTTCCACCTGG | -0.685
TTCTTGTCCTTGCACGTGGTGG | -1.22
TAGAAGCGGAACACCTCGCAGG | -0.524
TTTCTAATAAATCTATTCCGTT | -1.03
TAGACATTCCGGAACTTGGAGC | -1.06
TTGTAGTCGTAGCCAGCGCTGA | -0.89
TTGTAGAAGCGGAACACCTCGC | -0.204
